In the library only some 10% were active in any assay of this set; here they are far more common.
BAZ2B inh: BAZ2B (human) inhibition. Q9UIF8. AlphaScreen BAZ2B-H3K14Ac peptide displacement. Potency, µM (highest dose often 114 µM), for inactives: at the highest dose activity change, negative = inhibition, actives largely listed as inhibitors. 360,000 compounds, 4.4% hits; also: % is scaled to controls: 0 for no effect and ±100 for the full control effect; nearly all actives have a fitted effect of over 60% in size
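Inhibition is scored as reduced AlphaScreen emission. The BAZ2B/b-H3(5-23)K14Ac complex (50 nM each) in PBS pH 7.4, 0.01% Tween-20 meets compound (up to 110 uM) for 30 min at RT before bead addition.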
HP1b binding inh: inhibitors of HP1-beta chromodomain binding to methylated histone tails. Potency, µM (doses to about 114 µM), inactives show at the top dose activity change, negative = inhibition, actives largely listed as inhibitors. AID 540317. 390,000 compounds, 0.56% hits. AlphaScreen HP1-beta / biotin-H3K9me3 peptide binding; also: nearly all actives have a fitted effect of over 70% in size
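HP1-beta protein (50 nM final) preincubated 30 min at room temperature with biotinylated H3(1-18)K9me3 peptide (50 nM) in PBS pH 7.4, 0.01% Tween-20, then compound added for 30 min. AlphaScreen streptavidin donor/nickel chelate acceptor beads (10 ug/mL final), 30 min dark, luminescence read.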
L3MBTL1 block: L3MBTL1 (human) inhibition; Q9Y468; AlphaScreen L3MBTL1–H3K9me1 peptide binding; Potency, µM (doses to about 57.1 µM), without a hit: at the top dose activity, negative = inhibition, actives largely listed as inhibitors; 230,000 compounds, 0.66% hits; also: % is scaled to controls: 0 for no effect and ±100 for the full control effect; nearly all actives have a fitted effect of over 60% in size
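L3MBTL1 (50 nM) pre-complexed 30 min with biotinylated H3(1-15)K9me1 peptide (75 nM), then compounds added for 30 min at room temperature; AlphaScreen streptavidin donor/nickel chelate acceptor beads (10 ug/mL final) read after 30 min dark incubation.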
G9a inh: blocks human histone lysine methyltransferase G9a. Q96KQ7. G9a H3K9 monomethylation, AlphaScreen, 2 h. Potency, µM (titrated, usually from 102 µM), without a hit: at the top dose activity, negative = inhibition, usual class: inhibitors. 350,000 compounds, 8.8% hits. AID 504332; also: % is scaled to controls: 0 for no effect and ±100 for the full control effect; nearly all actives have a fitted effect of over 75% in size
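Methyltransferase reactions run at room temperature for 2 h (20 nM enzyme, 500 nM biotin-H3K9 peptide, 20 uM SAM) after a 15 min compound preincubation; product detected by AlphaScreen beads and anti-H3K9me1 antibody.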
JMJD2A Tudor inh: blocks the human JMJD2A Tudor domain; AlphaScreen JMJD2A-Tudor / H3K4me3 peptide binding; Potency, µM (doses to about 114 µM), for the others: at the top dose activity change, negative = inhibition, usual class: inhibitors; 390,000 compounds, 4.4% hits; also: % is scaled to controls: 0 for no effect and ±100 for the full control effect; nearly all actives have a fitted effect of over 50% in size
GLS inh: inhibitors of human glutaminase (GLS); GLS enzymatic activity, qHTS titration; Potency, µM (top dose mostly 45.5 µM), inactives show at the highest dose activity change, negative = inhibition, hits mostly inhibitors; O94925; 410,000 compounds, 0.21% hits; also: % is scaled to controls: 0 for no effect and ±100 for the full control effect
Target sequence (O94925 whole entry, looked up): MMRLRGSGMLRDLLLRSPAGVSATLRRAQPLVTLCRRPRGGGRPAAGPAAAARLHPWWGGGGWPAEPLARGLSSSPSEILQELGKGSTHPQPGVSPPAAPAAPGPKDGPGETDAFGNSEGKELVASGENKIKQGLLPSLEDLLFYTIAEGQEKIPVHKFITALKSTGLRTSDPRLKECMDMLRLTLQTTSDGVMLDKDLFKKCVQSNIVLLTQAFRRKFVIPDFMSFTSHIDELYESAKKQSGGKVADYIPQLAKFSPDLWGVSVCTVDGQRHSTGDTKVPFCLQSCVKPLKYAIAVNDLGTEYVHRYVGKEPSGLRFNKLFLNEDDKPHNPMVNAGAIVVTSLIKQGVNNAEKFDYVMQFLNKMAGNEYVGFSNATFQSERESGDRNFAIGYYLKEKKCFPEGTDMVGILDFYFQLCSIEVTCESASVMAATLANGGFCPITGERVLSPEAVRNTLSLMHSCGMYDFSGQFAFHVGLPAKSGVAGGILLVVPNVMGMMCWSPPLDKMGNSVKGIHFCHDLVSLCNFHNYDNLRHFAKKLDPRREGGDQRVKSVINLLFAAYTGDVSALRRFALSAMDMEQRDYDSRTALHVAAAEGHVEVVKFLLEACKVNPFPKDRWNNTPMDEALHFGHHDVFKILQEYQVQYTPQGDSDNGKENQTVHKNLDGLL
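Human kidney-isoform GLS in 45 mM KH2PO4 pH 8.2, 0.02% Tween-20, with compound, started with 1mM L-Glutamine (added stock). Glutamate oxidase/HRP/Amplex red coupled fluorescence read at start and after 30 min at RT.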
* hit, by the source's call; [ ] = another dose, or the depositor's remark. Calls follow the shape of the dose curve; as a rule, active = well fitted curve in the direction sought with a large enough effect; inconclusive = small, poorly fitted or top-dose-only effect, or another doubt; inactive = no such curve, though single readings can be large; an effect the other way counts as inactive or inconclusive. Potency is read from the fitted curve at half-maximal effect.

How did CC[C@H](C)[C@@H]1NC(=O)[C@@H](CC(C)C)NC(=O)[C@H](C(C)C)NC(=O)[C@H]2CSSC[C@H](NC1=O)C(=O)N2 do in these assays?
GLS inh: -10.3%

How did CCCCOc1ccc(C(=O)NCCc2sc(-c3cccc(F)c3)nc2C)cc1 do in these assays?
BAZ2B inh: -0.8%; HP1b binding inh: 38.5%[57 µM]; G9a inh: 5.6%[59 µM]; JMJD2A Tudor inh: 3.2%; GLS inh: 4.6%

What do the screens show for `COc1cc(CN2CCC(C(=O)NC3CCCC3)CC2)cc(Br)c1O`?
BAZ2B inh: 50.1µM*; HP1b binding inh: -50.5%; L3MBTL1 block: -8.2%; G9a inh: 10µM*; JMJD2A Tudor inh: 3.16µM*; GLS inh: 16.0%

How did O=C(O)c1ccc(Sc2nnc(-c3cccc(Br)c3)o2)c([N+](=O)[O-])c1 do in these assays?
BAZ2B inh: -37.8%; HP1b binding inh: 10.1%; G9a inh: 50.1µM*; JMJD2A Tudor inh: -1.6%; GLS inh: 11.6%

How did COCCCNC(=O)c1cc(-c2cccnc2)nc2ccc(S(=O)(=O)N3CCC(C)CC3)cc12 do in these assays?
BAZ2B inh: 6.0%; HP1b binding inh: 58.9%; G9a inh: -1.1%[59 µM]; JMJD2A Tudor inh: -14.4%; GLS inh: 6.9%

Results for Cc1ccccc1C(=O)NCC(c1cccnc1)N1CCc2ccccc21 (stereo not given) ?
BAZ2B inh: 6.2%; HP1b binding inh: 30.5%; G9a inh: 4.9%[59 µM]; JMJD2A Tudor inh: -14.8%; GLS inh: 22.0%

What do the screens show for `CCCCOc1ccc(OCCCN2CCOCC2)cc1`?
BAZ2B inh: -37.1%; HP1b binding inh: 25.4%; L3MBTL1 block: -8.9%; G9a inh: -37.3%[2.33 µM]; JMJD2A Tudor inh: -17.9%; GLS inh: -1.5%

Results for Cc1cccc(-n2c(C)cc(/C=C3\NC(=O)NC3=O)c2C)c1 ?
BAZ2B inh: inconclusive; HP1b binding inh: -3.0%; L3MBTL1 block: -23.2%; G9a inh: 44.7µM*; JMJD2A Tudor inh: -27.4%; GLS inh: -15.9%

Results for COc1ccc(CNC(=O)c2ccc3c(c2)NC(=O)C(CS(=O)(=O)Cc2ccccc2Cl)N3)cc1 (stereo not given) ?
BAZ2B inh: 7.9%[57.1 µM]; HP1b binding inh: -7.9%; G9a inh: 11.2µM*; JMJD2A Tudor inh: -29.8%; GLS inh: 2.4%

Results for N#Cc1nc(-c2ccc(F)cc2)oc1NCc1cccc2c1OCO2 ?
BAZ2B inh: -21.9%; HP1b binding inh: 56.4%; L3MBTL1 block: -16.1%; G9a inh: -44.4%; JMJD2A Tudor inh: -12.4%; GLS inh: 2.2%

Results for COc1cc(C(=O)N=c2sc3c(C)ccc(OC)c3n2C)cc(OC)c1OC ?
BAZ2B inh: 5.1%; HP1b binding inh: 40.7%; JMJD2A Tudor inh: -1.7%; GLS inh: -10.5%

What do the screens show for `COc1ccc(OCC(=O)Nc2cc3c(cc2C(=O)O)OCCCO3)cc1`?
BAZ2B inh: 3.4%; HP1b binding inh: 18.8%; G9a inh: 14.1µM*; JMJD2A Tudor inh: -19.7%; GLS inh: 11.0%

Results for CC(C)CNC(=S)N1CCC(c2nc(-c3ccc(F)cc3)no2)CC1 ?
BAZ2B inh: -11.6%; HP1b binding inh: 40.9%; L3MBTL1 block: 1.1%; G9a inh: 9.2%; JMJD2A Tudor inh: 2.3%; GLS inh: -13.9%

How did c1ccc(NCc2ccccn2)cc1 do in these assays?
BAZ2B inh: 79.4µM*; HP1b binding inh: 16.9%; L3MBTL1 block: -5.4%; G9a inh: 3.6%; JMJD2A Tudor inh: -32.2%; GLS inh: 3.7%

What do the screens show for `Cc1ccc(S(=O)(=O)Nc2ccc(-c3ccc(N4CCCCCC4)nn3)cc2)c(C)c1`?
BAZ2B inh: -12.5%; HP1b binding inh: 1.5%[57 µM]; G9a inh: -7.7%[59 µM]; JMJD2A Tudor inh: -25.2%; GLS inh: -3.4%

How did CCN1CCN(C(=O)c2cc3c(=O)n(C)c4ccccc4c3n2C)CC1 do in these assays?
BAZ2B inh: 6.4%; HP1b binding inh: 56.9%; L3MBTL1 block: -8.0%; G9a inh: inconclusive; JMJD2A Tudor inh: -2.8%; GLS inh: -1.7%

Screening data as filed in PubChem.
